PLK1 PBD block: PLK1 (human) polo-box domain binding inhibition. P53350. Plk1 PBD binding of FITC phosphopeptide, fluorescence polarization. Potency, µM, hits mostly inhibitors. AID 720504. hit rate 2.8% among 360,000; note: series mostly up to about 57 µM; nearly all actives have a fitted effect of over 65% in size
RORgamma inh: blocks mouse ROR gamma transcriptional activity. Potency, µM (titrated, usually from 53.6 µM), hits mostly inhibitors. P51450. hit rate 5.4% among 310,000. Drosophila S2 Gal4-RORgamma UAS-luciferase reporter, 20 h. AID 2551; note: nearly all actives have a fitted effect of over 60% in size
Target sequence (P51450 whole entry, looked up, the tested form may be a part): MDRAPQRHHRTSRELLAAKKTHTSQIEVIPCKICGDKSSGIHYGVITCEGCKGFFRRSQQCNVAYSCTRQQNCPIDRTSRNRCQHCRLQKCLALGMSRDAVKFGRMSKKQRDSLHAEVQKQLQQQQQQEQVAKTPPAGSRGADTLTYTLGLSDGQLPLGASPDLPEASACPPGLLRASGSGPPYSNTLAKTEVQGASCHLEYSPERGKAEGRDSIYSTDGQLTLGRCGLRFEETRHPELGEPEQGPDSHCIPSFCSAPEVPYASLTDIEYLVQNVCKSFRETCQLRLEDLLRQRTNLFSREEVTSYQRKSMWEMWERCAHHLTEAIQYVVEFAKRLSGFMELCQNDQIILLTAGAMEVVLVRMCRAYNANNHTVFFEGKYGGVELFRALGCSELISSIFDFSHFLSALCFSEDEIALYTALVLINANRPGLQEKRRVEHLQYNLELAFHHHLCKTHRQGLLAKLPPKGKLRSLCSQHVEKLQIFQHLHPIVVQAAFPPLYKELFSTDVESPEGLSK
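Stably transfected Drosophila Schneider cells are the test system, with ROR gamma fused to Gal4 and luciferase under UAS control; luminescence is read after 20 hr of 700 uM copper sulfate induction at ambient temperature.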
ALDH1A1 inh: inhibitors of human aldehyde dehydrogenase 1A1. P00352. Purified ALDH1A1, NADH fluorescence, propionaldehyde substrate. Potency, µM (highest dose often 75.3 µM), hits mostly inhibitors. hit rate 7.3% among 220,000; active = well fitted inhibition curve with a large enough effect, not every such curve was filed as active; inconclusive = small, poorly fitted or top-dose-only effect, or another doubt; inactive = no such curve, though single readings can be large or run the other way
VP16 counter: Gal4-VP16 reporter inhibition counter-screen; Drosophila S2 Gal4-VP16 UAS-luciferase, luminescence, 20 h; hit rate 3.5% among 310,000; Potency, µM (top dose mostly 53.6 µM), actives largely listed as inhibitors;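 note: Gal4-VP16 expression switched on by copper sulfate through the metallothionein promoter; nearly all actives have a fitted effect of over 50% in size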
Sfp inh: blocks B. subtilis Sfp PPTase activity; AID 1490; Potency, µM, usual class: inhibitors; Q9F4F7; Biochemical Sfp PPTase activity, qHTS; hit rate 3.5% among 310,000;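 note: the enzyme is Sfp with the accession as filed and its product quenches rhodamine fluorescence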
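Fluorescence-quenching assay: 15 nM Sfp-PPTase preincubated 15 min at room temperature with compound, then 5 uM rhodamine-CoA and 12.5 uM BHQ-2-labelled YbbR peptide added. Fluorescence (ex 525/em 598 nm) read at start and after 30 min; difference gives rate.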
Each line names hits and unclear results; the compound was inactive in the other large screens. Compounds with a hit are over-represented: about 12% of the library has one in this group of screens. Unless noted, calls come from the whole dose curve; as a rule, active = well fitted curve in the direction sought with a large enough effect; inconclusive = small, poorly fitted or top-dose-only effect, or another doubt; inactive = no such curve, though single readings can be large; an effect the other way counts as inactive or inconclusive.

COc1cc(/C(O)=C(\C#N)c2nc3ccccc3[nH]2)cc(OC)c1OC	RORgamma inh 11µM, VP16 counter inconclusive (no result: ALDH1A1 inh)
CCOc1ccc(-c2nnc(NC(=O)COc3ccccc3F)o2)cc1	none (no result: RORgamma inh, ALDH1A1 inh, VP16 counter, Sfp inh)
Cc1ccc(-n2ccc(=O)c(-c3ccnc(SCc4cccc(Cl)c4)n3)n2)cc1	RORgamma inh 0.28µM, ALDH1A1 inh inconclusive
CCOc1c(Cl)cc(CNCC(O)c2ccccc2)cc1OC (centres undefined)	RORgamma inh 7.08µM, VP16 counter inconclusive
COc1ccc(Cn2c(=O)[nH]c3cc(OC)c(OC)cc3c2=O)cc1	none (no result: ALDH1A1 inh)
COc1ccc(S(=O)(=O)N2CCCCC2)cc1NC(=O)c1ccc(Cl)nc1	none (no result: RORgamma inh, ALDH1A1 inh, VP16 counter, Sfp inh)
CCCC1=Nc2cc(C(=O)N3CCCC3)ccc2Sc2ccc(C)cc21	PLK1 PBD block 27µM (no result: ALDH1A1 inh)
O=C(OCc1cn([C@@H]2CN(C(=O)C3CCCCC3)[C@@H](c3ccc(Cl)cc3)C[C@H]2O)nn1)c1ccccc1	none (no result: RORgamma inh, ALDH1A1 inh, VP16 counter, Sfp inh)
Cc1ccc(C(=O)C(c2ccccc2)N2Cc3ccccc3C2=N)cc1 (centres undefined)	RORgamma inh 3.98µM, ALDH1A1 inh inconclusive, VP16 counter 10µM, Sfp inh inconclusive
CN(C)S(=O)(=O)c1ccc(SCC(=O)Nc2cccc(S(=O)(=O)N3CCCC3)c2)nc1	none (no result: RORgamma inh, ALDH1A1 inh, VP16 counter, Sfp inh)
O=c1c(C/C=C/c2ccccc2)c(O)ccn1Cc1cccc(Cl)c1	none
CSc1cccc(NC(=O)c2cnn3ccccc23)c1	RORgamma inh inconclusive, ALDH1A1 inh inconclusive, VP16 counter inconclusive
O=C(O)c1cc(-c2ccc(/C=C3/SC(=S)N(Cc4ccccc4)C3=O)o2)ccc1Cl	ALDH1A1 inh 0.089µM, Sfp inh 50µM
CC(=O)CC(=O)Nc1ncc(C(F)(F)F)cc1Cl	ALDH1A1 inh inconclusive
CCOC(=O)[C@]12CCCC=C1N(Cc1cccc3ccccc13)C(=O)[C@H](CC(=O)N1CCN(C(=O)c3ccco3)CC1)C2	none (no result: RORgamma inh, ALDH1A1 inh, VP16 counter, Sfp inh)
COC(=O)NC(CC(C)=O)c1cccc(C(F)(F)F)c1 (centres undefined)	none (no result: PLK1 PBD block)
CCn1c(=O)c2c(n3c(=S)[nH]nc13)-c1ccccc1CC21CCCCC1	PLK1 PBD block inconclusive, RORgamma inh 2.82µM, ALDH1A1 inh 22.4µM, Sfp inh 17.8µM
CCOc1ccc2[nH]c3nc(SCC(=O)NCC4CCCO4)nnc3c2c1 (centres undefined)	VP16 counter inconclusive (no result: ALDH1A1 inh)
Cc1nc(C)c(/C(O)=C\c2nc3ccc([N+](=O)[O-])cc3oc2=O)o1	Sfp inh 56µM (no result: ALDH1A1 inh)
CCn1cc(C(=O)O)c(=O)c2cc(F)c(N3CCN(C(=S)NC(=O)c4ccc(F)c(F)c4)CC3)cc21	PLK1 PBD block inconclusive, RORgamma inh inconclusive, ALDH1A1 inh inconclusive, VP16 counter inconclusive
NC(=O)c1nsc(C(=O)N(CC(=O)NCc2ccccc2)c2ccc(F)cc2)c1N	RORgamma inh inconclusive (no result: ALDH1A1 inh)
N=C(N)SCCN=C(N)N	none (no result: PLK1 PBD block, ALDH1A1 inh)
N#C/C(=C\Nc1ccc(F)c(Cl)c1)S(=O)(=O)c1ccccn1	none
Cc1ccc2c(c1)nnn2C1CCN(C(=O)C2CCCCC2)CC1	RORgamma inh inconclusive, ALDH1A1 inh 7.9µM
CCOC(=O)CNC(=O)C(Cc1ccccc1)NS(=O)(=O)c1ccc2c(c1)CCC(=O)N2 (centres undefined)	none (no result: RORgamma inh, ALDH1A1 inh, VP16 counter, Sfp inh)
O=C(Cn1cncn1)N1CCN(c2ccc(F)cc2)CC1	none
COc1ccc(CNc2cc(C)ccc2C)c(OC)c1OC	ALDH1A1 inh inconclusive
CCOC(=O)NC(=S)Nc1cccc(NC(=S)NC(=O)OCC)c1	RORgamma inh 7.1µM, VP16 counter inconclusive
CCC(=O)Nc1cccc(C(=O)/C=C/c2ccccc2)c1	RORgamma inh 15.8µM, ALDH1A1 inh inconclusive, VP16 counter inconclusive, Sfp inh inconclusive
CCOc1ccc(NS(=O)(=O)c2ccc(NC(C)=O)c(OC)c2)cc1	ALDH1A1 inh 5µM
O=C(Nc1ccc(OC(F)(F)F)cc1)Nc1cccc([N+](=O)[O-])c1	RORgamma inh inconclusive, VP16 counter 6.3µM, Sfp inh inconclusive
Cc1ccc(S(=O)(=O)NC(=O)NN2CC3CCCC3C2)cc1 (centres undefined)	ALDH1A1 inh inconclusive, Sfp inh inconclusive
Cn1c(SCC(=O)N/N=C/c2cccnc2)nnc1-c1ccccc1	none (no result: ALDH1A1 inh)
Cc1cnc(-c2nc3ccccc3n2C(C(=O)NC(C)(C)C)c2ccccc2)cn1 (centres undefined)	none (no result: RORgamma inh, ALDH1A1 inh, VP16 counter, Sfp inh)
Cc1cc2c(nc1C)CCCCN2C[C@H](C)O/N=C1/[C@H]2O[C@@H]2[C@@H](O)[C@H]2[C@H]1CCn1c(=O)n(-c3ccccc3)c(=O)n12	none (no result: PLK1 PBD block)
CCN1C(=O)/C(=C2\SC(=S)N(NC(=O)c3ccccc3O)C2=O)c2ccccc21	none (no result: ALDH1A1 inh)
Cc1ccc2nc(-c3ccccc3N)[nH]c2c1	PLK1 PBD block 30µM, RORgamma inh 10µM, ALDH1A1 inh inconclusive
CC(C)(C)COS(=O)OCC(C)(C)C	none (no result: PLK1 PBD block, RORgamma inh, VP16 counter, Sfp inh)
CCOC(=O)Cn1cc(/C=N/N2C(=O)C3C4C=CC(C4)C3C2=O)c2ccccc21 (centres undefined)	PLK1 PBD block 15µM, ALDH1A1 inh inconclusive
C/C(=N\NC(=O)C(C)n1nc(C)c([N+](=O)[O-])c1C)c1ccccc1O (centres undefined)	RORgamma inh 0.14µM, VP16 counter 0.18µM
CCSc1n[nH]c2nc3c(c(=O)n12)C1(CCCCC1)Cc1ccccc1-3	PLK1 PBD block 13.4µM (no result: ALDH1A1 inh)
Cc1cc(SCC(=O)c2cccc([N+](=O)[O-])c2)nc(=O)[nH]1	PLK1 PBD block 21µM, RORgamma inh inconclusive, Sfp inh 45µM (no result: ALDH1A1 inh)
c1ccc(-c2n[nH]c(-c3ccccc3)c2-c2nc3ccccc3[nH]2)cc1	PLK1 PBD block 27µM, ALDH1A1 inh inconclusive
C[C@@H]1CC2(OC(O)[C@]3(C)O[C@H]23)O[C@H]2C[C@@]3(C)[C@@H]4CC[C@H]5C(C)(C)C(O[C@@H]6OC[C@@H](O)[C@H](O)[C@H]6O)CC[C@@]56C[C@@]46CC[C@]3(C)[C@@H]12 (some centres undefined)	RORgamma inh inconclusive, VP16 counter inconclusive (no result: PLK1 PBD block, Sfp inh)
Oc1ccc(C=NNC(=S)Nc2cccnc2)nc1	none (no result: RORgamma inh, ALDH1A1 inh, VP16 counter, Sfp inh)
CCOC(=O)N1CCN(C(=O)CCCn2c(=S)[nH]c3ccc(Br)cc3c2=O)CC1	RORgamma inh 13µM, VP16 counter inconclusive
O=C(Nc1cccc2c1CCCC2)C1CCN(c2nnnn2-c2ccccc2)CC1	ALDH1A1 inh 8.9µM
O=C1C=CC(=O)c2c(O)c(N3CCN(CCO)CC3)c(Cl)c(O)c21	PLK1 PBD block 12µM (no result: RORgamma inh, ALDH1A1 inh, VP16 counter, Sfp inh)
c1csc(CNc2ncncc2-c2ccoc2)c1	ALDH1A1 inh inconclusive (no result: PLK1 PBD block)
CO[C@@H]1COC(=O)[C@H](C)NC(=O)[C@@H](C)COC(=O)[C@H](C)NC(=O)C/C=C\[C@H]1C	none (no result: PLK1 PBD block)
O=C(Nc1ccc(F)c(Cl)c1)c1csc(COCCO)n1	none (no result: RORgamma inh, ALDH1A1 inh, VP16 counter, Sfp inh)
C#C[C@]1(O)CC[C@H]2[C@@H]3CCC4=CCCC[C@@H]4[C@H]3C(=C)C[C@@]21CC	none (no result: PLK1 PBD block, ALDH1A1 inh)
Cn1c(=O)c2c(nc(NCc3ccc4c(c3)OCO4)n2Cc2ccccc2)n(C)c1=O	ALDH1A1 inh inconclusive, VP16 counter 7.08µM
CCOC(=O)c1ccc(NC(=O)c2cc3ccccc3o2)cc1	Sfp inh 79.4µM
COc1c(C)cccc1C(=O)Nc1ccc(OCC(=O)N2CCOCC2)cc1C	RORgamma inh 1.8µM, VP16 counter inconclusive (no result: ALDH1A1 inh)
COc1ccc(N)cc1-n1c(C)ccc1C	PLK1 PBD block inconclusive, ALDH1A1 inh 14.1µM
O=C(Cc1ccc(F)cc1)Nc1nnc(-c2ccc(F)cc2)o1	RORgamma inh inconclusive, VP16 counter 1.4µM (no result: ALDH1A1 inh)
